In PubChem BioAssay AID463173 (ICCB-Longwood Screening Facility, Harvard Medical School, 2010) one finds survival data, which are given here for 58 compounds.

Screen size: about 52,000 compounds; about 1,700 (3.3%) were called active. This is one part of a sample in which actives are shown more often than they occur. Cut-off read from the data, not from the text of the source: active = survival mostly below about 52% (no sharp cut-off); inactive = mostly above about 56%.

The subject of this experiment is Wild type. Kind of experiment: growth inhibition of S. aureus wild type versus tarO mutant, primary screen, teichoic acid synthesis inhibitors, RN4220, OD600 (AID 463173). The note with it: S. aureus RN4220 wild type/DeltatarO growth, OD600, 18 h, active compounds read low, screened at 18.75 µg/mL (by protocol).
Turning to `CC1(C)Cc2ccccc2-c2nnc(-c3ccccc3)n21`, the survival is 95% (inactive).

For `CCc1ccc(CNC(=O)c2cc(=O)[nH]c3ccc(S(=O)(=O)N4CCCCC4)cc23)cc1`, the survival is 91% (inactive). The value for `CC1=C(C#N)c2nc(N)c(C#N)c(C)c2/C1=C\c1cccnc1` was 83% (inactive). To `CC1Cc2ccccc2N1C(=O)c1cc2n(n1)C(C(F)(F)F)CC(c1ccco1)N2` (stereo not drawn) belongs 110% (inactive). To `CC(C)OC(=O)CSc1nnc(CNc2ccc(F)cc2)n1C1CCCCC1` belongs 108% (inactive); to `CCN(CC)c1ccc(NC(=O)c2cnc3c(-c4ccccc4)c(C)nn3c2C)c(C)c1`, 85% (inactive).

For the compound `Cc1ccc(Cl)cc1N1CCN(C(=O)c2ccc3c(Cl)c4c(nc3c2)CCCC4)CC1`, the survival is 29% (inactive). For the compound `COc1cccc(NC(=O)CCc2nnc3n(CC(C)C)c(=O)c4ccccc4n23)c1`, the survival was 92% (inactive).

Turning to `COc1ccc(-c2ccc(/C=N/NC(N)=O)o2)cc1`, the survival is 114% (inactive). For `Cc1ccc(Nc2c(-c3cc(Br)ccc3F)nc3cc(C)ccn23)cc1`, the survival is 0% (active). On to `CC(C)(C)OC(=O)N1CCC(c2c(C(=O)NCc3ccc4c(c3)OCO4)cnn2-c2ccccc2Cl)CC1`, for which the survival was 75% (inactive). The value for `COc1ccc(C(=O)Nc2cc(-c3nc4ccccc4s3)ccc2OC)cc1` was 5% (active); that for `Cc1ccc(CN2CCCN(Cc3c(C)cc(C)cc3C)S2(=O)=O)cc1` was 63% (inactive); that for `CCOC(=O)c1ccc(NS(=O)(=O)c2cc(Br)cc3c2N(C(C)=O)C(C)C3)cc1` (stereo not drawn) was 83% (inactive).

Regarding `CN(C)CCNC(=O)c1ccc(Cn2c(=O)c3cccn3c3cccnc32)cc1`, the survival is 89% (inactive).

Turning to `Cc1ccc(C)c(N2CCN(c3nc4ccccc4c(=O)n3-c3ccc(Cl)cc3)CC2)c1`, the survival is 78% (inactive). The value for `CCC(C)NC(=O)c1sc2nc(C)c(C(=O)Nc3ccc(Cl)cc3)c(-c3ccc(Br)cc3)c2c1N` (stereo not drawn) was 106% (inactive); that for `CCCOC(=O)c1ccc(Nc2nc3ccccc3nc2-n2nc(C)cc2C)cc1` was 32% (inactive). The value for `CC1CCCCN1CCCNC(=O)c1cc(Sc2ccc(Cl)cc2)nc2ccccc12` (stereo not drawn) was 78% (inactive); that for `CCC(Sc1ncc(S(=O)(=O)c2ccc(Cl)cc2)c(=O)[nH]1)C(=O)Nc1ccc(OC)cc1` (stereo not drawn) was 96% (inactive). To `Cc1cc(-c2ccc(C)c(S(=O)(=O)Nc3ccccn3)c2)on1` belongs 73% (inactive); to `Cc1cccc(-c2nc(CCNC(=O)c3ccco3)cs2)c1`, -6% (active); to `CCC(Sc1ncnc2sc3c(c12)CCCC3)C(=O)OCC(C)C` (stereo not drawn), -3% (active).

As to `CCOc1ccccc1NC(=O)CN1c2ccccc2S(=O)(=O)c2ccccc21`, the survival is 10% (active). The value for `CCOC(=O)c1ccc(NC(=O)CN2c3ccccc3S(=O)(=O)c3ccccc32)cc1` was 121% (inactive); that for `CCC(C)Sc1oc(-c2ccco2)nc1S(=O)(=O)c1ccc(Cl)cc1` (stereo not drawn) was 25% (inactive); that for `Cc1cc(C)n(-c2nc3ccccc3nc2N2CCN(c3cccc(C(F)(F)F)c3)CC2)n1` was 88% (inactive). As to `O=c1c(S(=O)(=O)c2ccccc2)cn(Cc2ccc(F)cc2)c2cc(N3CCCCC3)c(F)cc12`, the survival is 74% (inactive).

For `O=C(Nc1cc(C(F)(F)F)ccc1Cl)c1cc(S(=O)(=O)NCc2ccccc2)ccc1F`, the survival was 14% (active). Consider `CN(CC(=O)Nc1cccc(C#N)c1)S(=O)(=O)c1cc2c(cc1Cl)NC(=O)CO2`, for which the survival is 129% (inactive). `Cc1ccc(Cl)cc1NC(=O)CSc1nc(C)c(C)c(C)c1C#N`: the survival is 86% (inactive). The value for `Oc1ccccc1-c1nc(-c2cccs2)c(-c2cccs2)[nH]1` was -11% (active). To `CC(=O)Nc1ccc(/C=C/c2nc(-c3ccccc3O)n(-c3ccccc3)n2)cc1` belongs 86% (inactive). The value for `COc1ccccc1CNc1ccc(-c2nc(-c3ccccn3)no2)cc1[N+](=O)[O-]` was 77% (inactive); that for `CCOC(=O)c1cc2c(=O)n3ccccc3nc2n(Cc2ccco2)c1=NC(=O)c1ccc(C(C)(C)C)cc1` was 72% (inactive); that for `NC(=O)CSc1nnc(C2CC2)n1Cc1ccccc1` was 93% (inactive). Turning to `Cc1ccc2oc(-c3cc(NC(=O)c4ccco4)ccc3Cl)nc2c1`, the survival is 1% (active). The value for `CCC(=O)N1CCc2cc(S(=O)(=O)CCC(=O)N3CCN(c4cccc(C)c4)C(C)C3)ccc21` (stereo not drawn) was 83% (inactive).

On to `CCC(=O)N1c2ccc(S(=O)(=O)CCC(=O)NCc3cccc(OC)c3)cc2CC1C` (stereo not drawn), for which the survival was 82% (inactive). The value for `CC(C)c1ccc2oc(-c3cc(NC(=O)c4cccnc4)ccc3Cl)nc2c1` was 1% (active); that for `CCSC(=C(C#N)C#N)c1cc2c([nH]1)CCCC2` was 116% (inactive). As to `O=C(Nc1sc2c(c1C(=O)Nc1cccc(Cl)c1)CCCC2)c1cccs1`, the survival was 140% (inactive).

Turning to `Cc1ccccc1NC(=O)CC1COc2ccccc2O1` (stereo not drawn), the survival was 111% (inactive).

In the case of `Cc1nn2c(C)c(C(=O)NCc3ccc(OC(C)C)cc3)cnc2c1-c1ccc(F)cc1`, the survival was 76% (inactive). The value for `COc1cccc(-c2csc(-c3c(N)c(C(=O)c4ccccc4)n4ccccc34)n2)c1` was 72% (inactive). The value for `CSc1ccc(/C=C/c2nc3ccccc3n2S(=O)(=O)c2cccc(Cl)c2)cc1` was 66% (inactive); that for `CCOc1cccc(C2c3c(oc4cc(C)c(C)cc4c3=O)C(=O)N2c2nc(C)c(C)s2)c1` (stereo not drawn) was 71% (inactive). The value for `O=C(CN1C(=O)C2(SCC(=O)N2c2ccccc2)c2ccccc21)NCc1ccccc1Cl` (stereo not drawn) was 97% (inactive).

Regarding `Cc1ccc(-n2cnc3cc(C(=O)NCc4ccccc4Cl)ccc32)c(C)c1`, the survival is 10% (active). To `CC1=C(c2ccc(C)c(C)c2)S(=O)(=O)N=C1N1CCC(C(=O)N2CCCCC2)CC1` belongs 129% (inactive); to `Cn1c(C(=O)NCCc2ccccc2)cc2cc(S(=O)(=O)N3CCCCC3)ccc21`, 73% (inactive). The value for `Cc1ccc(-c2nnc(NC3CCCC3)s2)cc1` was 126% (inactive); that for `COc1ccc(CNC(=O)CSc2nc(-c3ccc(OC)c(OC)c3)cc(C(F)(F)F)n2)cc1` was 83% (inactive). The value for `CCCCNc1nc2c(-c3cccc(Br)c3)nnn2c2ccccc12` was 92% (inactive); that for `O=C(CC1(O)C(=O)N(CCc2ccccc2)c2ccc(Br)cc21)c1ccc(F)cc1` (stereo not drawn) was 4% (active). In the case of `COc1ccc(N2CCN(c3nc4ccc(C)cc4n4nnnc34)CC2)cc1`, the survival is -6% (active). The value for `O=C(CN1C(=O)c2ccccc2Sc2ccc(C(=O)N3CCOCC3)cc21)Nc1ccc(Cl)cc1F` was 73% (inactive); that for `Cc1ccc(C)c(N2CCN(C(=O)C3CCN(c4nc(-c5ccc(C(C)C)cc5)no4)CC3)CC2)c1` was 87% (inactive).
